# According to PubChem BioAssay (NCATS):
# Inconclusive results are not listed. Activity calls are given as the source filed them. Calls come from the whole dose curve; as a rule, active = well fitted inhibition curve with a large enough effect; inconclusive = small, poorly fitted or top-dose-only effect; inactive = no such curve, though single readings can be large or run the other way.
# Assay: Primary qHTS for inhibitors of nuclear receptor binding SET domain protein 2 (NSD2) in an RCH-ACV wild type WT cells (2C) (AID 1645877); note: nearly all actives have a fitted effect of over 70% in size
# Conditions: RCH-ACV (leukaemia line) NSD2 WT (2C) viability, CellTiter-Glo, 72 h; series mostly up to 44.9 µM; activity change, negative = cell killing: at the top concentration
# % is set by controls: 0 for no effect and ±100 for the full control effect; potency is the fitted concentration of half-maximal effect.
Compound,Potency,"activity change, negative = cell killing",outcome
COC(C(=O)N1Cc2[nH]nc(NC(=O)c3ccc(N4CCN(C)CC4)cc3)c2C1)c1ccccc1 (configuration not stated),0.0459 µM (active),–,–
CC1OC(O[C@H]2CC[C@@]3(C)C(CC[C@]4(C)C3CC=C3C5CC(C)(C)CC[C@]5(C(=O)OC5OC(CO)C(OC6OC(COC7OCC(O)C(O)C7O)C(O)C(O)C6O)C(O)C5O)CC[C@]34C)C2(C)C)C(O)C(O)C1OC1OCC(OC2OCC(O)C(O)C2O)C(O)C1O (some centres not stated),–,2.24% [at 9.23 µM] (inactive),–
COc1ccc(CNC(=O)c2cc(-c3cncc(C)c3)ncc2-c2nccs2)nc1OC,–,–,inactive
CC(=O)SCC(=O)c1ccc(NS(=O)(=O)c2ccc(OCCCN(C)C)cc2)nc1,1.15 µM (active),–,–
N=c1nc2n(cc1F)C1OC(CO)C(O)C1O2 (configuration not stated),0.0183 µM (active),–,–
Cc1ccc(C(=O)N(CCCN)C(c2nc3cc(Cl)ccc3c(=O)n2Cc2ccccc2)C(C)C)cc1 (configuration not stated),0.0073 µM (active),–,–
OC[C@H]1O[C@@H](OCCc2ccccc2)[C@H](O[C@@H]2OC[C@](O)(CO)[C@H]2O)[C@@H](O)[C@@H]1O,–,–,inactive [at 17.3 µM]
Cc1ccc(NC(=O)c2ccc(CN3CC[C@H](N(C)C)C3)c(C(F)(F)F)c2)cc1Nc1nccc(-c2cncnc2)n1,7.23 µM (active),–,–
COc1cc(O)c([C@@H](CC(=O)N2CC(C)CC(C)C2)c2ccc3c(c2)OCO3)c(OC)c1 (some centres not stated),–,-23.9% (inactive),–
O=C(Nc1ccc(S(=O)(=O)Nc2nccs2)cc1)C(c1ccccc1)c1ccccc1,–,-11.1% (inactive),–
CC1CCN(C(=O)CC#N)CC1N(C)c1ncnc2[nH]ccc12 (configuration not stated),–,-18.4% (inactive),–
CN(C)C(=O)NC1CCC(CCN2CCN(c3cccc(Cl)c3Cl)CC2)CC1 (configuration not stated),–,2.1% [at 9.23 µM] (inactive),–
